15-hLO-2 inh: 15-hLO-2 (ALOX15B) enzyme inhibition; O15296; AID 881; Potency, µM (highest dose often 57.1 µM), without a hit: at the top dose activity change, negative = inhibition, hits mostly inhibitors; purified 15hLO-2, xylenol orange hydroperoxide absorbance; 110,000 tested, 0.56% active; note: nearly all actives have a fitted effect of over 60% in size
Target sequence (O15296 whole entry, looked up): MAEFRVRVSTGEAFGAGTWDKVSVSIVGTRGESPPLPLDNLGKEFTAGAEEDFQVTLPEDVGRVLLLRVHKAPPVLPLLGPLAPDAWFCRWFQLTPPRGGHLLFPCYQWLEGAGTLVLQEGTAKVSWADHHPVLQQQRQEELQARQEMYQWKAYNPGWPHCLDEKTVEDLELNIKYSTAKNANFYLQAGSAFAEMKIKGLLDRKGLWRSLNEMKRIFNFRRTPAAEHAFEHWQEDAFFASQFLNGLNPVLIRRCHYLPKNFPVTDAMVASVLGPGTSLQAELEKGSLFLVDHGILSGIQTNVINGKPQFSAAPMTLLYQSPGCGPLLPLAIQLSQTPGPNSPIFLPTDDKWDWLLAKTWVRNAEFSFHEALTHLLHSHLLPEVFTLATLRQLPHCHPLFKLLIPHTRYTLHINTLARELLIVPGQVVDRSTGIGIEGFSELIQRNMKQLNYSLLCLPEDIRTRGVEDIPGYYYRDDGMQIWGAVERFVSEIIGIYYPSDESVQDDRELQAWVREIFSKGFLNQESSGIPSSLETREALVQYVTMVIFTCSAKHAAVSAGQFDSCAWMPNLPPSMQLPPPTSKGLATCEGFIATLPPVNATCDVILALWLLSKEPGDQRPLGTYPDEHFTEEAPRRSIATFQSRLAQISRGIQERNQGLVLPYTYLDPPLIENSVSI
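Purified human 15hLO-2 (50 nM final) preincubated with compounds 15 min at room temperature in 25 mM Hepes pH 7.5, 0.01% Triton X-100, then 45 uM arachidonic acid added for 90 min; hydroperoxide detected via ferrous/xylenol orange, 573/405 nm absorbance ratio.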
12-hLO inh: blocks human 12-lipoxygenase activity; P18054; purified 12-hLO, xylenol orange hydroperoxide absorbance; Potency, µM (series often up to 57.1 µM), without a hit: at the highest dose activity change, negative = inhibition, actives largely listed as inhibitors; 150,000 tested, 0.12% active; note: nearly all actives have a fitted effect of over 55% in size
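Hydroperoxide formation by human 12-lipoxygenase from 40 uM arachidonic acid was followed colorimetrically via ferric-xylenol orange complex, using the 573/405 nm absorbance ratio. Enzyme concentration was 150 nM, with 30 min reaction at room temperature.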
* marks the source's active call; other numbers are inactive results; [ ] = remark or other dose. The sample as a whole holds a higher share of hits than the screen did. Calls come from the whole dose curve; as a rule, active = well fitted curve in the direction sought with a large enough effect; inconclusive = small, poorly fitted or top-dose-only effect, or another doubt; inactive = no such curve, though single readings can be large; an effect the other way counts as inactive or inconclusive. % is set by controls: 0 for no effect and ±100 for the full control effect; potency is the fitted concentration of half-maximal effect.

What do the screens show for `CC[C@H]1C2=C3C(CC[C@H]4C(OCc5ccc(F)cc5C(F)(F)F)OC[C@](C)([C@@H]34)N(C(=O)OC(C)(C)C)C2)C(COC)C1COC` (stereo not given in full)?
15-hLO-2 inh: 6%; 12-hLO inh: 0%

What do the screens show for `CCN(CC)C(=O)CSc1nc(O)cc(=O)n1-c1ccccc1OC`?
15-hLO-2 inh: -1%; 12-hLO inh: -8%

How did Cc1cc(C)c(/C=C2/C(=O)Nc3ccccc32)[nH]1 do in these assays?
15-hLO-2 inh: inconclusive; 12-hLO inh: -8%

Results for COC(=O)C1=C(C)NC(C)=C(C(=O)OCCN(C)Cc2ccccc2)[C@@H]1c1cccc([N+](=O)[O-])c1 ?
15-hLO-2 inh: 28%; 12-hLO inh: -5%

Results for CN(C)Cc1ccccc1-c1nc(N2CCOCC2)c2ccccc2n1 ?
15-hLO-2 inh: 3%; 12-hLO inh: 3%

How did O=[N+]([O-])c1ccc2c(N=Nc3ccc4ccccc4c3O)c(O)cc(S(=O)(=O)O)c2c1 do in these assays?
15-hLO-2 inh: 4µM*; 12-hLO inh: inconclusive

Results for S=C(Nc1ccccc1)Nc1ccc(OCc2ccc(Cl)cc2Cl)cc1 ?
15-hLO-2 inh: -22%[11.4 µM]; 12-hLO inh: -10%

How did N=C1Sc2ccccc2C2=NCCCN12 do in these assays?
15-hLO-2 inh: 13µM*; 12-hLO inh: inconclusive

How did CC(=O)N1CCN(c2ccc(NCc3cccs3)cc2)CC1 do in these assays?
15-hLO-2 inh: 25µM*; 12-hLO inh: inconclusive

How did CC(C)n1cc(/C=C2/SC(=O)N(CC(=O)N3CCCC3)C2=O)c2ccccc21 do in these assays?
15-hLO-2 inh: 0%; 12-hLO inh: 4%

How did COc1ccc(CCNC(=S)NC(=O)c2ccccc2)cc1OC do in these assays?
15-hLO-2 inh: 13µM*; 12-hLO inh: 14µM*

What do the screens show for `Oc1c(C(Nc2nc3ccccc3s2)c2ccco2)ccc2cccnc12` (stereo not given)?
15-hLO-2 inh: 22%; 12-hLO inh: -14%

What do the screens show for `N#C/C(=C\c1ccc(N2CCOCC2)o1)c1nc2ccccc2[nH]1`?
15-hLO-2 inh: -28%; 12-hLO inh: -2%

Results for Cc1ccc(SCCNC(=S)Nc2ccc(C)c(C)c2)cc1 ?
12-hLO inh: 25µM*

Results for CCc1nnc(NS(=O)(=O)c2ccc(NC(=S)NC(=O)/C=C/c3ccc(C(C)C)cc3)cc2)s1 ?
15-hLO-2 inh: 25µM*; 12-hLO inh: 16µM*

How did O=C(N/N=C/c1ccccc1O)c1cc(-c2ccccc2)n[nH]1 do in these assays?
12-hLO inh: 0%

What do the screens show for `O=C(Cn1sc2ccccc2c1=O)NC12CC3CC(CC(C3)C1)C2`?
15-hLO-2 inh: 0.79µM*; 12-hLO inh: 7.9µM*

Results for Cc1cc(C)n2c(=S)[nH]nc2n1 ?
15-hLO-2 inh: 6.3µM*; 12-hLO inh: inconclusive

How did O=C1N/C(=N/Nc2ccccc2)S/C1=C\c1ccccc1 do in these assays?
15-hLO-2 inh: 3.2µM*; 12-hLO inh: inconclusive

How did COC(=O)c1ccc(O)cc1 do in these assays?
15-hLO-2 inh: -6%[0.0915 µM]; 12-hLO inh: 1%[0.00818 µM]

Results for Cc1ccccc1Nc1oc(-c2ccccc2)nc1-c1cccc2ccccc12 ?
12-hLO inh: 1%

How did CCOC(=O)/C=C1\Nc2ccccc2SC1=O do in these assays?
15-hLO-2 inh: -12%; 12-hLO inh: -3%

How did Cc1ccc(NC(=O)CN2C(=O)S/C(=C\c3cc(C)n(C)c3C)C2=O)cc1 do in these assays?
15-hLO-2 inh: 16µM*; 12-hLO inh: -11%

What do the screens show for `C[C@H](NC(=O)N1CCc2nc(-c3ccccc3)c3c(c2C1)CO[C@@H](C)C3)c1ccccc1`?
12-hLO inh: 1%[11.4 µM]

What do the screens show for `CN(C)CCO[C@](C)(c1ccccc1)c1ccccn1`?
15-hLO-2 inh: 15%[25.6 µM]; 12-hLO inh: 2%[25.6 µM]

What do the screens show for `Cc1ccccc1CNC1CCCCC1`?
12-hLO inh: -2%

How did O=C1S/C(=C/c2ccc(N3CCOCC3)o2)C(=O)N1Cc1ccc(F)cc1 do in these assays?
15-hLO-2 inh: 1.3µM*; 12-hLO inh: inconclusive

Results for CCOC(=O)c1c(C)nc2sccn12 ?
15-hLO-2 inh: 0%; 12-hLO inh: 6%

Results for CN1CCN(c2ncc3nc(-c4cc(F)cc(F)c4)c(=O)n(CCC#N)c3n2)CC1 ?
15-hLO-2 inh: 20µM*

What do the screens show for `CC(C)OC(=O)CN1C(=O)S/C(=C/c2ccc(N3CCCCC3)o2)C1=O`?
15-hLO-2 inh: 13µM*; 12-hLO inh: -8%

What do the screens show for `CCC(C)c1ccc(O)c(N)c1` (stereo not given)?
15-hLO-2 inh: inconclusive; 12-hLO inh: -27%

What do the screens show for `CN1CCC(CNC(=O)c2ccc(Cc3nc4ccccc4[nH]3)cc2)CC1`?
12-hLO inh: 0%

Results for Cc1cccc(Nc2nc(-c3cccs3)cs2)n1 ?
12-hLO inh: 18µM*

Results for Cc1cccc2c1N(CCCOc1ccccc1)C(=O)C2=O ?
15-hLO-2 inh: -28%; 12-hLO inh: -21%

How did CC1=CC(C)(C)Nc2ccc(OC(=O)CN3C(=O)c4cccc5cccc(c45)C3=O)cc21 do in these assays?
15-hLO-2 inh: 13µM*; 12-hLO inh: -7%

How did O=C1CCCC2=C1C(c1ccc(Br)cc1)c1c([nH]c(=S)[nH]c1=O)N2 (stereo not given) do in these assays?
15-hLO-2 inh: 32µM*; 12-hLO inh: inconclusive

What do the screens show for `CC[C@H](C)[C@@H]1O[C@]2(CC[C@@H]1C)C[C@H]1C[C@H](CC=C(C)[C@@H](O[C@H]3C[C@H](OC)[C@H](O[C@H]4C[C@H](OC)[C@H](O)[C@H](C)O4)[C@H](C)O3)[C@@H](C)C=CC=C3CO[C@@H]4[C@@H](O)C(C)=C[C@H](C(=O)O1)[C@@]34O)O2`?
15-hLO-2 inh: -8%; 12-hLO inh: -2%

Results for COc1ccc(OC)c(NC(=O)NC2(C(F)(F)F)Oc3ccccc3O2)c1 ?
15-hLO-2 inh: 10µM*; 12-hLO inh: -11%

What do the screens show for `c1ccc2c(c1)Cc1cc3cc4c(cc3nc1-2)OCO4`?
15-hLO-2 inh: -9%; 12-hLO inh: -15%

What do the screens show for `COc1ccc(/C=C2\SC(=NCc3ccccc3)NC2=O)cc1`?
12-hLO inh: -20%

How did CC(=O)N1CCN(c2ccc(NC(=O)c3ccc(C)cc3)cc2)CC1 do in these assays?
15-hLO-2 inh: 1%; 12-hLO inh: -4%

What do the screens show for `C=C(c1ccc(O)cc1)c1ccc(O)cc1`?
15-hLO-2 inh: inconclusive; 12-hLO inh: -28%

What do the screens show for `c1ccc(Nc2nc(-c3cccs3)cs2)nc1`?
12-hLO inh: -10%

What do the screens show for `O=c1c(-c2ccc(F)cc2)nc2cnc(N3CCOCC3)nc2n1Cc1ccc(F)cc1`?
15-hLO-2 inh: -8%

What do the screens show for `CCOc1cc(/C=C2/C(=O)N(c3ccccc3)N=C2C)ccc1OC(=O)c1ccco1`?
15-hLO-2 inh: inconclusive; 12-hLO inh: -12%

How did CCCCc1nc2c(c3c1C[C@H](C)OC3)CN(C(=O)N[C@H](C(=O)OC)C(C)C)CC2 do in these assays?
12-hLO inh: 3%[11.4 µM]

What do the screens show for `S=C(NCCSCc1ccc(Cl)cc1Cl)Nc1ccccc1`?
15-hLO-2 inh: inconclusive; 12-hLO inh: 25µM*

Results for N#Cc1cc2c([nH]c1=S)CCCC2 ?
12-hLO inh: -29%

Compound activity as filed in PubChem BioAssay.
